The source of these data is PubChem BioAssay (NCATS).

Molecules are shown by their SMILES. A number with no mark means an inactive call. Records with an inconclusive call do not appear. Where a call stands in place of a potency, no number is given. Activity calls are given as the source filed them. Unless noted, calls follow the shape of the dose curve; as a rule, active = well fitted curve in either direction with a large enough effect (not every such curve was filed as active); inconclusive = small, poorly fitted or top-dose-only effect, or another doubt; inactive = flat fitted curve, though single readings scatter. Residues, ends and D or L forms follow the SMILES beside them. *: point of attachment. Cbz = O=C(OCc1ccccc1)*

Glucocorticoid receptor (Homo sapiens), sequence (P04150 whole entry, looked up, the tested form may be a part): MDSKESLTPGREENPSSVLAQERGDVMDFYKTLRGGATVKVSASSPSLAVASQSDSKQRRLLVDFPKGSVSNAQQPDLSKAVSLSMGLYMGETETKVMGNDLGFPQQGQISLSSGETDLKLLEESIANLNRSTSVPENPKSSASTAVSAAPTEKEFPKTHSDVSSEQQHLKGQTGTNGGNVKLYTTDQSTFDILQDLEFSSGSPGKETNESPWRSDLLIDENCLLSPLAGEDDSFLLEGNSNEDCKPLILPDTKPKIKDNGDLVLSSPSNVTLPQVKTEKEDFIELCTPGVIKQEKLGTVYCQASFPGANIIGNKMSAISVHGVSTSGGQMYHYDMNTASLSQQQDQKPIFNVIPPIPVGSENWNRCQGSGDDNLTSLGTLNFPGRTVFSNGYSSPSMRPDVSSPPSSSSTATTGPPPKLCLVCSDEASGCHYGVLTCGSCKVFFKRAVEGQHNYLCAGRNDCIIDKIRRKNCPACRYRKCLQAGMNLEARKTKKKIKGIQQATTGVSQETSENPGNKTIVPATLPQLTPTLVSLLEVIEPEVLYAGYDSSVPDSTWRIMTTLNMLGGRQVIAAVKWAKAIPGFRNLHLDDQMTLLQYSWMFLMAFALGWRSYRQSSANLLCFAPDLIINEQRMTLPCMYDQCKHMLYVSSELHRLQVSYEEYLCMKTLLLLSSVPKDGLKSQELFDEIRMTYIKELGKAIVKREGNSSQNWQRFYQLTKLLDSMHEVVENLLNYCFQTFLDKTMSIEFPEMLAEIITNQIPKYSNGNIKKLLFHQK

One assay addresses Glucocorticoid receptor (Homo sapiens) (UniProt P04150). The experiment in a line: GR-EFC Redistribution (AID 451; calls by dose curve; also: potency is read from the fitted curve at half-maximal effect). Conditions: CHO-K1 GR-EFC translocation, beta-gal luminescence, 2 h. The method, boiled down:
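Translocation of GR-ED fusion to nuclear EA restores b-gal, read by luminescence after 1 h room-temperature detection. Engineered CHO-K1 biosensor cells, 1,000/well, exposed 2 h at 37 C to titrations up to 46 uM final.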
In the case of `COc1ccc(CCN(C)CCc2ccc(OC)c(OC)c2)cc1OC`, the Potency is greater than 46 µM.
Take `C[C@](Cc1ccc(O)c(O)c1)(NN)C(=O)O`: the Potency is greater than 46 µM.
For the compound `CC(C)[C@H](NC(=O)OCc1ccccc1)C(=O)N[C@H](C=O)Cc1ccccc1` (Cbz-Val-Phe-aldehyde), the Potency is greater than 46 µM.
In the case of `Cc1cccc(C(=O)NCN2CCN(c3ccccc3C#N)CC2)c1`, the Potency is greater than 46 µM.
As to `O=c1onc2cnc3ccccc3n12`, the Potency was greater than 46 µM.
As for `O=C(O)Cc1c[nH]c2ccc(O)cc12`, the Potency was greater than 46 µM.

For another assay, the target named is Mitogen-activated protein kinase 10 (Mus musculus) (UniProt Q61831). The experiment in a line: JNK3 AlphaScreen Assay (AID 530).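 Also: kinase came from lysate of stimulated human HepG2 cells; signal reports phosphorylation of biotinylated GST-cJun 1-79 at Ser73 with 10 µM ATP.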 Conditions: JNK3 lysate, c-Jun phosphorylation; series mostly up to 57.1 µM. The method, boiled down: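 Compound titrations were preincubated 15 minutes at room temperature with substrate, antibody and pre-activated JNK3-containing HepG2 lysate. Reactions were started with 10 uM ATP and stopped with EDTA-containing bead buffer for AlphaScreen detection.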
For orientation: In Alpha technology, singlet oxygen from a donor bead excites a nearby acceptor bead.
As for `CN1CCN(c2nc3cc(C(F)(F)F)ccc3n3cccc23)CC1`, the compound was called inactive.
`O=S(=O)(c1cccc2c(Cl)cccc12)N1CCCNCC1`: the call was inactive.
Same read-out and setting: in the case of `CNC(=O)c1cc2c(cn1)[nH]c1ccccc12` it was “inactive”.
Regarding `CC(C)(CO)Cc1cc(C(C)(C)C)c(O)c(C(C)(C)C)c1`, the compound was classed as inactive.
For `N=C(N)c1ccc(N)cc1`, the compound was called inactive.
Still for that read-out and setting: with `N=C(N)c1ccccc1` the entry was “inactive”; with `N=C(N)SCCc1cnc[nH]1`, “inactive”.
The same measure, in the same setting: with `CCN(c1nc(N)c(C(=O)N=C(N)N)nc1Cl)C(C)C` the entry was “inactive”; with `C#CCn1c(=O)c2c(ncn2C)n(C)c1=O`, “inactive”; with `Nc1ncnc2c1ncn2C1CCCC1`, “inactive”.
For `Cn1ccnc1`, the result was inactive.
On the same count and under the same terms, in the case of `CC(N)=O` it was “inactive”; in that of `CCCCCCCCCCCCCCC[C@H](O)[C@H](N)CO`, “inactive”.
For `Oc1ccc(Cn2cc[nH]c2=S)cc1`, the compound was classed as inactive.
Consider `CCN(CC)CCCCCCCCOC(=O)c1cc(OC)c(OC)c(OC)c1`, for which the result was inactive.
Regarding `COc1ccccc1N1CCN(CCCCN2C(=O)c3ccccc3C2=O)CC1`, the outcome was inactive.
With `C[C@](Cc1ccc(O)c(O)c1)(NN)C(=O)O`, the call was inactive.
On the same count and under the same terms, in the case of `CC(C)[C@H](NC(=O)OCc1ccccc1)C(=O)N[C@H](C=O)Cc1ccccc1` (Cbz-Val-Phe-aldehyde) it was “inactive”; in that of `Cc1cccc(C(=O)NCN2CCN(c3ccccc3C#N)CC2)c1`, “inactive”.
For the compound `O=c1onc2cnc3ccccc3n12`, the call was inactive.
Consider `O=C(O)Cc1c[nH]c2ccc(O)cc12`, for which the compound was called inactive.
For `Cc1nc(N=Nc2ccc(C(=O)O)cc2)c(COP(=O)(O)O)c(C=O)c1O`, the outcome was inactive.
